What all share (test): qHTS profiling for inhibitors of Plasmodium falciparum proliferation (AID 504749); also: nearly all actives have a fitted effect of over 60% in size
What all share (conditions): P. falciparum in erythrocytes, SYBR Green DNA, 72 h; series mostly up to 28.7 µM

One experiment relates to AA1029. The method, boiled down:
(§1)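 SYBR Green fluorescence (ex 485 nm, em 535 nm) reports parasite DNA after 72 h compound exposure of infected red cells at 0.3% parasitemia, 2.5% hematocrit; signal normalized to 0.29 uM artemisinin and vehicle wells.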

The subject of a further experiment is AS120. The method, boiled down: as §1
The subject of another experiment is ATS189. The method, boiled down: as §1
For the next experiment, the system named is ATS95. The method, boiled down: as §1
The next experiment concerns C2A. The method, boiled down: as §1
The next experiment deals with CP185. The method, boiled down:
as §1

Another experiment concerns CP191. The method, boiled down: as §1
A further experiment has as its system CP192. The method, boiled down: as §1
For another experiment, the system named is CP194. The method, boiled down: as §1
The test system of the next experiment is CP201. The method, boiled down: as §1
For another experiment, the system named is CP211. The method, boiled down: as §1
The subject of a further experiment is CP215. The method, boiled down:
as §1

Another experiment concerns CP217. The method, boiled down:
as §1

The next experiment has as its system CP237. The method, boiled down: as §1
The subject of a further experiment is CP238. The method, boiled down: as §1
In the next experiment the test system is CP247. The method, boiled down:
as §1

In the next experiment the test system is CP250. The method, boiled down:
as §1

The subject of the next experiment is CP252. The method, boiled down: as §1
The subject of another experiment is CP256. The method, boiled down: as §1
The test system of another experiment is CP260. The method, boiled down: as §1

Results filed as inconclusive are left out. Calls of active or inactive are those of the source. Calls follow the shape of the dose curve; as a rule, active = well fitted inhibition curve with a large enough effect; inconclusive = small, poorly fitted or top-dose-only effect; inactive = flat fitted curve, though single readings scatter.
Potency is read from the fitted curve at half-maximal effect.

Regarding `CCCCc1ccc(C(=O)O)nc1`, the Potency entry in the experiment on AA1029, in the experiment on AS120, in the experiment on ATS189, with ATS95, in the experiment on C2A and in the experiment on CP185 was “inactive” each time. The Potency result in the experiment on CP191, in the experiment with CP192, in the experiment on CP194, in the experiment on CP211, with CP215 and in the experiment on CP217 was “inactive” throughout. For the same compound, the Potency entry in the experiment with CP237, in the experiment with CP238, with CP247, in the experiment on CP250, in the experiment on CP252 and in the experiment on CP256 was “inactive” in each case. In addition, the Potency entry in the experiment on CP260 is “inactive”. Also, the call with CP201 was inactive.

For the compound `NC(=O)CN1CC(O)CC1=O` (stereo not given), the Potency result with AA1029, with AS120, in the experiment on ATS189, in the experiment with ATS95, in the experiment on C2A and with CP185 was “inactive” in each case. For the same compound, the Potency result in the experiment with CP191, in the experiment on CP192, in the experiment on CP194, in the experiment with CP211, in the experiment on CP215 and in the experiment with CP217 was “inactive” each time. In addition, the Potency entry with CP237, with CP238, with CP247, with CP250, in the experiment with CP252 and in the experiment on CP256 was “inactive” each time. For the same compound, in the experiment with CP260, the Potency entry is “inactive”. Further, in the experiment with CP201, the call was inactive.

Regarding `COC(=O)c1cncn1C(C)c1ccccc1` (stereo not given), the Potency entry in the experiment with CP192, with CP194, in the experiment with CP211 and in the experiment on CP215 was “inactive” in each case. Besides, the outcome with CP201 was inactive.

Regarding `CC(=O)OCC1=C(C(=O)O)N2C(=O)[C@@H](N)[C@@H]2SC1`, the Potency result with CP192, with CP194, with CP211, with CP215, in the experiment on CP237 and with CP260 was “inactive” in each case. Moreover, the compound was classed as inactive in the experiment on CP201.

`C1CCC(NC2CCCCC2)CC1`: the Potency result in the experiment on AA1029, with AS120, in the experiment with ATS189, in the experiment with ATS95, in the experiment with C2A and in the experiment on CP185 was “inactive” each time. The Potency entry in the experiment with CP191, in the experiment with CP192, in the experiment on CP194, in the experiment with CP211, in the experiment on CP215 and with CP217 was “inactive” throughout. Besides, the Potency entry in the experiment with CP237, in the experiment on CP238, in the experiment with CP247, with CP250, in the experiment with CP252 and in the experiment with CP260 was “inactive” throughout. Further, the outcome in the experiment on CP201 was inactive.

In the case of `O=C(O)COc1ccccc1`, the Potency entry in the experiment with AA1029, in the experiment on AS120, in the experiment with ATS189, with ATS95, with C2A and in the experiment on CP185 was “inactive” in each case. In addition, the Potency result with CP191, in the experiment on CP192, in the experiment on CP194, in the experiment on CP211, in the experiment with CP215 and in the experiment on CP217 was “inactive” throughout. For the same compound, the Potency entry with CP237, in the experiment on CP238, in the experiment on CP247, in the experiment on CP250, in the experiment with CP252 and with CP256 was “inactive” in each case. Besides, in the experiment on CP260, the Potency entry was “inactive”. For the same compound, the compound was classed as inactive with CP201.

With `CC(=O)[O][Hg][c]1ccccc1`, the Potency is 4.47 µM (active) with AA1029; 3.98 µM (active) in the experiment on AS120; 11.2 µM (active) in the experiment with ATS189; 4.47 µM (active) in the experiment with ATS95; 5.01 µM (active) in the experiment with CP185; 8.91 µM (active) in the experiment on CP191. The Potency with CP192 is 9.53 µM (active); in the experiment on CP194, 9.53 µM (active); with CP211 it was 15.1 µM (active); with CP215, 6.01 µM (active); with CP217, 7.08 µM (active); in the experiment with CP237 it was 4.47 µM (active). Moreover, the Potency in the experiment with CP238 was 5.62 µM (active); in the experiment on CP247, 5.62 µM (active); in the experiment with CP250, 7.08 µM (active); in the experiment on CP252 it was 8.91 µM (active); with CP256, 8.91 µM (active); in the experiment on CP260, 3.98 µM (active).

For `C[C@]12CCC(=O)C(O)=C1CC[C@@H]1[C@H]3CCC(=O)[C@@]3(C)CC[C@@H]12`, the Potency result in the experiment on AS120, in the experiment on CP191, in the experiment on CP192, with CP194, with CP211 and in the experiment on CP215 was “inactive” throughout. Moreover, the Potency result with CP217, with CP237, with CP238, with CP247, in the experiment with CP252 and with CP260 was “inactive” throughout. In addition, the outcome in the experiment on CP201 was inactive.

As for `Cc1ccc(Cl)c(O)c1`, the Potency entry in the experiment with AA1029, in the experiment with AS120, in the experiment on ATS189, with ATS95, with C2A and with CP185 was “inactive” in each case. Also, the Potency entry in the experiment on CP191, in the experiment with CP192, with CP194, in the experiment on CP211, in the experiment with CP215 and in the experiment on CP217 was “inactive” in each case. Further, the Potency entry with CP237, in the experiment on CP238, with CP247, in the experiment on CP250, in the experiment on CP252 and in the experiment on CP256 was “inactive” throughout. In addition, the Potency entry in the experiment with CP260 is “inactive”. For the same compound, in the experiment with CP201, the outcome was inactive.

With `CCCCCCCCCCCCCCCC[N+](C)(C)C`, the Potency in the experiment on AS120 is 11.2 µM (active); with C2A, 8.91 µM (active); in the experiment with CP211, 13.5 µM (active); with CP237, 7.08 µM (active); with CP250 it was 8.91 µM (active); with CP260, 5.62 µM (active).

Turning to `c1ccc(C2(c3ccccc3)CC2C2=NCCN2)cc1` (stereo not given), the Potency entry with AA1029, with AS120, in the experiment on ATS189, in the experiment on ATS95, with C2A and with CP185 was “inactive” in each case. The Potency entry in the experiment with CP192, in the experiment with CP194, with CP211, in the experiment on CP215, in the experiment on CP217 and in the experiment with CP237 was “inactive” in each case. For the same compound, the Potency result with CP238, in the experiment on CP247, with CP250 and in the experiment on CP252 was “inactive” each time. Moreover, the compound was classed as inactive with CP201.

Take `CN1C2CCC1CC(OC(=O)c1cc(Cl)cc(Cl)c1)C2` (stereo not given): the Potency result in the experiment on AA1029, in the experiment with AS120, with ATS189, in the experiment with ATS95, in the experiment with C2A and in the experiment with CP185 was “inactive” in each case. The Potency entry in the experiment with CP191, with CP192, in the experiment on CP194, with CP211, in the experiment on CP215 and with CP217 was “inactive” in each case. Also, the Potency entry with CP237, in the experiment on CP238, in the experiment with CP247, in the experiment with CP250, with CP252 and with CP256 was “inactive” in each case. The Potency result in the experiment with CP260 is “inactive”. Also, in the experiment with CP201, the call was inactive.

`COC(=O)[C@@H](N)CCCN=C(N)N[N+](=O)[O-]`: the Potency result in the experiment with AA1029, in the experiment with AS120, with ATS189, in the experiment on ATS95, with C2A and in the experiment with CP185 was “inactive” each time. The Potency result in the experiment with CP191, in the experiment on CP192, with CP194, in the experiment on CP211, in the experiment on CP215 and with CP217 was “inactive” each time. The Potency result with CP237, in the experiment on CP238, in the experiment on CP247, in the experiment with CP250, with CP252 and in the experiment with CP256 was “inactive” in each case. Also, the Potency entry in the experiment with CP260 is “inactive”. Besides, the compound was called inactive with CP201.

For the origin of these results see PubChem BioAssay (NCATS).
